# A selection: hits, their analogues and other compounds. The true share with any hit is near 17%.
# TGFb SMAD3 inh: blocks TGF-b signaling; HepG2 CAGA-GFP TGF-b/SMAD3 reporter, GFP fluorescence, 18 h; TGF-beta stimulated, 500 pg/mL final; Potency, µM (series often up to 46.1 µM), inactives show top-dose activity, negative = inhibition, hits mostly inhibitors; 1.2% of 410,000 active; further: on the % scale 0 is the no-effect control and ±100 the full control effect; nearly all actives have a fitted effect of over 65% in size
#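 Per well, imaged GFP fluorescence of HEPG2 CAGA-GFP cells gives the signal; cells get compound, then TGF-beta (500 pg/mL final), 18 h at 37 degrees C; %Activity versus -TGF-beta and +DMSO controls.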
# DT40 TDP1 no CPT: qHTS for Inhibitors of human tyrosyl-DNA phosphodiesterase 1 (TDP1): qHTS in cells in absence of CPT; DT40 Tdp1-/- hTDP1 cells, no CPT, ATP luminescence, 48 h; Potency, µM (doses to about 46.2 µM), for inactives: at the top dose activity change, negative = growth inhibition, most hits filed as inhibitors; 15% of 420,000 active; AID 686978, 2013; further: on the % scale 0 is the no-effect control and ±100 the full control effect; nearly all actives have a fitted effect of over 55% in size
#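 Luminescent ATP content (CellTiter-Glo) served as the growth readout. Knockout chicken DT40 cells expressing human TDP1 were exposed to compounds without camptothecin for a minimum 48 hr at 37 °C.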
# DT40 TDP1 CPT: DT40-hTDP1 cell growth loss with CPT; chicken DT40 Tdp1-/-;hTDP1 cells + 20 nM CPT, ATP luminescence, 48 h; Potency, µM (top dose mostly 46.2 µM), for inactives: top-dose activity change, negative = growth inhibition, usual class: inhibitors; 12% of 420,000 active; further: on the % scale 0 is the no-effect control and ±100 the full control effect; nearly all actives have a fitted effect of over 55% in size
#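 Cell growth measured by CellTiter-Glo luminescence after a minimum 48 h, 37 C compound exposure with 20 nM CPT in Tdp1-knockout DT40 cells stably expressing hTDP1, seeded 400/well; qHTS titration format.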
# HT1080 IDH1KD tx: toxicity to HT-1080 IDH1 knockdown cells (counter line); HT-1080 IDH1 knockdown viability, ATP luminescence, 48 h; AID 686971; Potency, µM (doses to about 46.1 µM), inactives show at the top dose activity, negative = toxicity, usual class: cytotoxic; 2% of 360,000 active;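 further: 0% = DMSO wells and -100% = cell-free medium wells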
#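 In this qHTS, HT-1080 cells depleted of IDH1 are exposed for 48 h at 37 °C to compound titrations. Toxicity is scored from CellTiter-Glo luminescence, with DMSO as full viability and medium alone as none.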
# HepG2 viability: kills HepG2 cells in TGF-b inhibitor counter-screen; HepG2 CAGA-GFP viability, ATP luminescence, 18 h; Potency, µM (titrated, usually from 46.1 µM), without a hit: top-dose activity change, negative = cytotoxicity, hits mostly cytotoxic; 0.76% of 410,000 active; AID 588856
#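 CellTiter-Glo luminescence gave cytotoxicity after 18 hours at 37 degrees C. The cells were HepG2 CAGA-GFP in 1% FBS DMEM, stimulated with 500 pg/mL TGF-beta after compound addition. %Activity was normalised to no-cell wells (complete cell-killing) and DMSO (no toxicity), and curves were fitted and classified.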
# HT1080-NT tox: kills 2HG-producing HT-1080-NT fibrosarcoma cells. HT-1080-NT fibrosarcoma viability, CellTiter-Glo ATP luminescence, 48 h. Potency, µM (doses to about 46.1 µM), without a hit: at the top dose activity, negative = less viability, actives largely listed as cytotoxic. 1.6% of 360,000 active;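 further: NT is the 2HG producing partner of a matched IDH1 knockdown line; 0% = DMSO-treated cells and -100% = media-only wells without cells; nearly all actives have a fitted effect of over 55% in size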
#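 750 cells/well, RPMI + 5% FBS; 2 h settle, compound pin-transfer, 48 h at 37 degrees C. CellTiter-Glo 10 min RT, luminescence. Normalized to DMSO and media-only wells.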
# The depositor's hits bear a star; ? = inconclusive; / = no result shown; [ ] = dose if it differs, or a comment. The call rests on the fitted dose curve; in most records, active means well fitted curve in the direction sought with a large enough effect; inconclusive means small, poorly fitted or top-dose-only effect, or another doubt; inactive means no such curve, though single readings can be large; an effect the other way counts as inactive or inconclusive. Potency means the concentration at half of the fitted maximal effect.
SMILES,TGFb SMAD3 inh,DT40 TDP1 no CPT,DT40 TDP1 CPT,HT1080 IDH1KD tx,HepG2 viability,HT1080-NT tox
O=C(NCCc1cn[nH]c1)C1CCC(=O)N(CCc2cccc(F)c2)C1 (centres undefined),-1%,?,?,7%,1%,12%
COc1ccccc1CNC(=O)c1ccc2c(c1)N(Cc1cc(C)ccc1C)C(=O)c1ccccc1S2,-4%,9.2µM*,9.2µM*,/,-28%,/
CC(C)(C)C(=O)c1c(N)[nH]c(C(=O)c2ccccc2)c1-c1ccccc1Br,/,16µM*,26µM*,13%,/,5%
CCN(CC)S(=O)(=O)c1ccc2c(c1)N(CC(=O)NCCCN1CCN(c3ccccc3F)CC1)C(=O)CO2,?,?,23µM*,/,-2%,/
O=C(Nc1ccc([N+](=O)[O-])cc1)N1CCCCCC1,3%,8%,-26%,10%,10%,14%
COc1ccc(-c2cc(C(=O)Nc3sc4c(c3C#N)CCCC4)no2)cc1OC,32%,-8%,0%,/,3%,/
CC(=O)C(=Cc1ccc(-c2ccccc2)cc1)C(=O)c1ccccc1,/,?,18µM*,23µM*,/,15µM*
Cc1cncc(NCc2ccc3c(c2)OCO3)n1,26%,?,-25%,2%,-2%,9%
COc1nc(C)ccc1-c1noc(-c2ccccn2)n1,-21%,-10%,-12%,-17%,-20%,-30%
CNC(=O)[C@@H]1C[C@H](NC2CCCCCCC2)CN1Cc1cccc(OC)c1OC,/,-28%,?,/,/,/
O=C(Oc1cccc(-c2cnc3ccccc3n2)c1)c1ccco1,?,-28%,-15%,-12%,2%,-21%
CCc1ccc(-c2cc(C)no2)cc1S(=O)(=O)N1CCN(c2ccc(C(C)=O)cc2)CC1,-9%,18µM*,?,-9%,-11%,-2%
O=C(c1ccncc1)N(Cc1cc2ccccc2[nH]c1=O)C1CCCCC1,-18%,?,?,5.6µM*,-70%,7.1µM*
Cc1cc(OCC(=O)NCc2ccccn2)c2c(C)cc(=O)oc2c1,12%,0%,7%,8%,-2%,9%
CCC(C)CNC(=O)c1cccc(OC2CCN(CC(C)(C)C)CC2)c1 (centres undefined),-3%,29µM*,?,11%,-18%,7%
CCCCCCCCN1C(=O)[C@H](CC(=O)NCC2CCCCC2)C[C@@]2(C(=O)OCC)CCCC=C12,/,18µM*,21µM*,-14%,/,2%
CCN(CC)c1ccc(NC(=O)COC(=O)/C=C/c2nc3ccccc3s2)cc1,-20%,?,12%,5%,-21%,18%
COc1ccc(NC(=O)C(=O)NCC2CCCN2S(=O)(=O)c2ccc(C)cc2)cc1 (centres undefined),?,0.018µM*,0.0058µM*,0.052µM*,-12%,0.21µM*
NC(=O)c1c(NC(=O)c2cccnc2)sc2c1CCCC2,-8%,-28%,-1%,16%,-15%,?
COC(=O)c1sc(NC(=O)OCc2ccccc2)nc1CCNC(=O)OC(C)(C)C,/,?,?,0%,/,0%
CCN1C(=O)[C@@H]2[C@@H](c3ccc(-c4ccc(Cl)c(Cl)c4)cc3)N3CCC[C@@]3(C(=O)OC)[C@@H]2C1=O,?,7.3µM*,8.2µM*,-15%,-23%,-14%
Cc1cccc(-c2ccc3[nH]c4c(c3c2)CCN2C[C@H]3[C@H](C)ON(C)[C@H]3C[C@@H]42)c1,?,15µM*,?,?,-36%,?
O=Cc1ccc(OCc2cn(CC(=O)c3ccc(O)cc3)nn2)cc1,22%,13%,5%,-1%,-76%,-11%
CC(C)NC(=O)C1C(c2ccc(C(F)(F)F)cc2)=Nc2ccccc2N1C(=O)c1cc2ccccc2[nH]1 (centres undefined),/,?,?,?,/,-26%
COc1c(Br)cc(C(N)=O)cc1OCc1ccccc1,1%,-22%,-23%,0%,1%,-1%
SMILES,TGFb SMAD3 inh,DT40 TDP1 no CPT,DT40 TDP1 CPT,HT1080 IDH1KD tx,HepG2 viability,HT1080-NT tox
C=CCOc1c(CNc2ccc(S(N)(=O)=O)cc2)cccc1OC,0%,18µM*,?,-10%,1%,-10%
Cc1ccc2cc(C=C(C#N)C#N)c(N3CCCCC3)nc2c1,?,?,?,?,-32%,?
CCOC(=O)CNc1ccc(C(=O)OCC)cc1[N+](=O)[O-],0%,-27%,-5%,-2%,-10%,1%
CC(=O)c1cccc(CN2CCC(CO)(CCOc3ccccc3)CC2)c1,18%,1%,-3%,-1%,-9%,-2%
Cc1c(OC(C)C(=O)NCC2CCC(C(=O)O)CC2)ccc2c3c(c(=O)oc12)CCCC3 (centres undefined),-12%,0%,-20%,0%,3%,-1%
CCN(CC)CCCNC(=O)c1cc2c(-c3ccc(Cl)cc3)nn(C)c2s1,?,5.8µM*,7.3µM*,23µM*,-93%,21µM*
CC(C)CN(CC(C)C)c1ccc(/C=C/c2nc3ccccc3s2)cc1,-22%,3.5µM*,5µM*,/,-19%,/
O=C(Nc1ccccc1)Nc1ccc2ocnc2c1,-6%,-8%,10%,30%,-14%,12%
COc1ccc(NC(=O)CSc2ccc3c(c2)OCCO3)cc1OC,0%,?,21µM*,0%,-1%,5%
COC(=O)Cn1c(CN2CCc3ccccc3C2)nc2c1c(=O)n(C)c(=O)n2C,-8%,21µM*,13µM*,2%,-1%,5%
CO/N=C/c1ccc(N2CCN(C(=O)c3cccc(C(F)(F)F)c3)CC2)c([N+](=O)[O-])c1,?,21µM*,15µM*,?,2%,-4%
N/C(=N\C(=S)Nc1ccccc1)c1ccccc1,4%,16µM*,?,-2%,-2%,-11%
O=C(CC1N=C2c3ccccc3N=C(SCc3ccccc3F)N2C1=O)NCCc1ccccc1 (centres undefined),?,21µM*,21µM*,/,-4%,/
COc1ccc(C(=O)NC(=S)Nc2cccc3nc(C)ccc23)cc1OC,-14%,21µM*,?,-6%,-2%,1%
Nc1c(C(=O)N/N=C/c2ccccc2Cl)oc2nc(-c3ccccc3)cc(-c3ccco3)c12,-26%,21µM*,?,2%,-26%,-5%
CN1CCN(c2ccc(CNC(=O)c3ccc(-c4ccnn4C)c4ccoc34)cc2)CC1,18%,?,?,-1%,-20%,-28%
Cc1cc(CNC(=O)c2cccc([N+](=O)[O-])c2C)c2ccccc2n1,0%,12µM*,10µM*,-21%,-3%,-29%

# Screening data from PubChem BioAssay.
